# Test results: PubChem BioAssay AID720526 (National Center for Advancing Translational Sciences (NCATS), 2013)
# Records with an inconclusive call do not appear. Active and inactive are the calls of the source. The call rests on the fitted dose curve; in most records, active means well fitted activation curve with a large enough effect; inconclusive means small, poorly fitted or top-dose-only effect; inactive means no such curve, though single readings can be large or run the other way.
# Experiment: qHTS Assay for NPC1 Promoter Activators: Hit Validation Using Renila Luciferase Read-Out for NPC1; on activity change, positive = activation: % of control where 0% means no effect
# Conditions: Huh7 NPC1 promoter-luciferase reporter, luminescence, 24 h; series mostly up to 76.9 µM; activity change, positive = activation: at the top concentration
# Method in brief: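 Luciferase reporter read-out: promoter activation measured by luminescence after 10 min with detection reagent at room temperature. Cells were Huh7 with a stable NPC promoter-luciferase construct, treated 24 h at 37 deg C.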
# Potency means the concentration at half of the fitted maximal effect.
Compound,Potency,"activity change, positive = activation"
CCCCCCOc1ccc(OC(=O)c2cccnc2)cc1,1.84 µM (active),–
Fc1ccc(-c2nc3nc4ccccc4nc3n2Cc2ccco2)cc1,–,-99.6% (inactive)
COc1ccc(-c2noc(N3CCCC(C(=O)Nc4ccccc4F)C3)n2)cc1 (stereo not drawn),–,4.18% (inactive)
CCC(=O)Nc1cc(-c2cc3ccccc3oc2=O)ccc1OC,–,5.23% (inactive)
Cc1cccc(N2CCN(C(=S)c3ccccc3)CC2)c1,–,9% (inactive)
CC(=O)c1c(C)[nH]c(C(=O)Nc2cccc(S(=O)(=O)N(C)C)c2)c1C,23.2 µM (active),–
FC(F)(F)c1ccc(Nc2nnnc3ccccc23)cc1,–,-69% (inactive)
CC(=O)Nc1ccc(NC(=O)COc2ncnc3ccccc23)cc1,–,-0.508% (inactive)
O=C(CCCN1C(=O)C(c2ccccc2)Oc2cccnc21)Nc1ccccc1Cl (stereo not drawn),–,15% (inactive)
CCC(=O)NC(=S)Nc1ccc(N2CCOCC2)cc1,–,14.4% (inactive)
CC(=O)c1cccc(NC(=O)N2CCOCC2)c1,–,-6.02% (inactive)
Cc1[nH]n(-c2cccc3ccccc23)c(=O)c1/C=N/c1sc2c(c1C#N)CCC2,–,-5.9% (inactive)
C=CCn1c(C)nnc1SCC(=O)Nc1nccs1,–,6.19% (inactive)
O=[N+]([O-])c1cnccc1Nc1ccc(F)cc1,–,-10.4% (inactive)
Brc1ccccc1-c1nnc(CSc2nnc3sc4ccccc4n23)o1,–,3.11% (inactive)
COC(=O)c1sccc1NC(=S)OC,–,5.09% (inactive)
COc1ccccc1C(=O)Nc1nnc(SCC(=O)NC2CCCC2)s1,–,18.1% (inactive)
CC(C)(C)C(=O)NC(=S)Nc1ccccc1F,–,-37% (inactive)
CCCN(CCC)CCCNC(=O)c1cc2cc3ccc(Cl)cc3nc2o1,–,-34% (inactive)

Compound,Potency,"activity change, positive = activation"
Cc1ccc(N(O)C(=O)NCCCCNC(=O)N(O)c2ccc(C)cc2)cc1,–,4.31% (inactive)
Cc1nc2sc(C(=O)OC(C)C)c(N)c2c(C)c1C,–,0.223% (inactive)
Nc1c(N(CCO)C(=O)/C=C/c2ccco2)c(=O)[nH]c(=O)n1Cc1ccccc1,–,13.3% (inactive)
Cc1ccc(NC(=O)c2c(O)c3ccccc3n(C)c2=O)nc1,–,-7.75% (inactive)
O=C(CSc1nnc(-c2ccccn2)o1)Nc1ccccc1F,–,7.47% (inactive)
S=C1NCN(CCc2ccccc2)CN1Cc1ccccc1,–,11.3% (inactive)
O=C(NC(=S)Nc1ccc(CN2CCCCC2)cc1)c1cc2ccccc2o1,–,-40.3% (inactive)
CCN(Cc1nc2cc(Cl)ccc2c(=O)[nH]1)C(=O)C1CC(=O)N(c2cccc3ccccc23)C1 (stereo not drawn),–,13.5% (inactive)
COc1ccc(S(=O)(=O)NC(C(=O)NCCc2ccccn2)C(C)C)cc1 (stereo not drawn),–,-2.89% (inactive)
CC(=O)NC(CCCN1C(=O)c2ccccc2C1=O)c1nnn(C)n1 (stereo not drawn),–,-17.1% (inactive)
NCCOc1ccccc1-c1ccccc1,–,-17% (inactive)
COc1ccc(NC(=O)Nc2ccc(Cc3ccncc3)cc2)cc1OC,–,-56.6% (inactive)
COc1ccc(-c2nnc(SCC(=O)/C(C#N)=C(\C)N)o2)cc1,–,2.86% (inactive)
CCOC(=O)c1ccc(NC(=O)Oc2cc(C)c(Cl)cc2C(C)C)cc1,–,-15.9% (inactive)
CCCCCCC(=O)Nc1ccc(C(=O)N/N=C/c2cccnc2)cc1,–,-21.7% (inactive)
CCCNC(=O)C1CCN(S(=O)(=O)c2ccc3[nH]c(=O)ccc3c2)CC1,–,14.4% (inactive)
O=C(N/N=C/c1ccc(-c2ccc(Br)cc2)o1)c1ccc2c(c1)OCO2,–,12.9% (inactive)
CCCCn1c(Nc2ccc(OC)cc2)nc2ccccc21,–,-4.57% (inactive)
COCCNC(=O)CN1C(=O)NC(c2ccccc2)(c2ccccc2)C1=O,–,3.54% (inactive)
